For 15 molecules, growth results are on record in PubChem BioAssay (NCI).

Among the test systems are T-47D breast; BT-549 breast; MDA-MB-435 melanoma; SW-620 colon; MCF7 breast; HCT-116 colon; HCC-2998 colon; KM12 colon.
Experiment in all cases: NCI-60 one-dose screen, 48 h (100 = growth as untreated, 0 = no growth, -100 = all killed)
What all share (details): 10 µM unless noted

Molecules are shown by their SMILES. About 83,000 compounds went through this panel and 20% of them were active in at least one assay; those are over-represented in the sample as a whole.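 Method: cells in 96-well plates; compound added at one concentration; 48 h incubation; percent growth measured; values under 10 scored active.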 Unmarked numbers belong to inactive results. Calls of active or inactive are those of the source.

For `NS(=O)(=O)c1ccc(Nc2nc(O)c(/C=C3\C=Nc4ccccc43)s2)cc1`, the growth in the assay with T-47D breast was 99.3%; with BT-549 breast it was 108%; with MDA-MB-435 melanoma it was 107%; in the assay on SW-620 colon, 99.6%; with MCF7 breast it was 94.2%; with HCT-116 colon it was 92.7%. The growth is 116% in the assay with HCC-2998 colon and 95.6% with KM12 colon.
For the molecule `CCCN1C(=O)CSC1=Nc1ccc2cc3ccc(N=C4SCC(=O)N4CCC)cc3nc2c1`, the growth with T-47D breast was 12.1%; in the assay on BT-549 breast, 41.7%; in the assay with MDA-MB-435 melanoma it was 40.5%; in the assay with SW-620 colon, 70.3%; in the assay with MCF7 breast, 16.8%; in the assay with HCT-116 colon, 37%. For the same molecule, the growth is 64.2% with HCC-2998 colon and 36.7% with KM12 colon.
For `COc1ccc(CNc2nc3ccccc3c3c(=O)c4ccccc4sc23)cc1OC`, the growth in the assay with T-47D breast was 93.5%; in the assay with BT-549 breast, 103%; with MDA-MB-435 melanoma, 91.7%; with SW-620 colon, 73.7%; in the assay with MCF7 breast, 73.9%; in the assay on HCT-116 colon, 68.8%. Also, the growth in the assay on HCC-2998 colon is 94%; in the assay with KM12 colon it was 79.8%.
Regarding `O=C(Nc1ccc(-n2ccc3c(NC(=O)c4ccccc4)ncnc32)cc1)Nc1ccc(Cl)c(C(F)(F)F)c1`, the growth was 12% in the assay with T-47D breast; 56% with BT-549 breast; 7.71% (active) in the assay on MDA-MB-435 melanoma; 12.6% in the assay with SW-620 colon; -51.3% (active) with MCF7 breast; -77.6% (active) in the assay with HCT-116 colon. In addition, the growth with HCC-2998 colon is 30.8%; in the assay with KM12 colon it was -25.4% (active).
Regarding `C=C1C(=O)O[C@H]2[C@H]1CC/C(COC(=O)c1ccc(Cl)nc1)=C\CC[C@@]1(C)O[C@@H]21`, the growth in the assay on T-47D breast was -31.1% (active); in the assay on BT-549 breast, 10.3%; with MDA-MB-435 melanoma, 14.6%; in the assay on SW-620 colon it was -45.2% (active); in the assay with MCF7 breast, 7.96% (active); with HCT-116 colon, -80.6% (active). For the same molecule, the figures for the growth with HCC-2998 colon and with KM12 colon were 95.5% and 82.8%, respectively.
With `COc1ccc(C(=O)NC(=O)Nc2ccc3c(c2)NC(=O)/C3=C\c2[nH]c(C)c(C(=O)O)c2C)c(F)c1`, the growth in the assay on T-47D breast is 58.5%; with BT-549 breast it was 21.7%; in the assay on MDA-MB-435 melanoma it was 66.4%; with SW-620 colon, 55%; in the assay with MCF7 breast, 74.8%; with HCT-116 colon, 59.6%. Further, the growth with HCC-2998 colon is 46.6%; with KM12 colon, 26.3%.
Regarding `O=S1(=O)N(CCNc2nccc(-c3c(-c4cccc(O)c4)nc4sccn34)n2)CCN1Cc1ccccc1`, the growth was 50.8% with T-47D breast; 69.9% in the assay with BT-549 breast; 45.9% with MDA-MB-435 melanoma; 74.4% in the assay with SW-620 colon; 59.5% in the assay on MCF7 breast; 45.9% in the assay on HCT-116 colon. Besides, the growth was 109% in the assay with HCC-2998 colon and 47.6% in the assay with KM12 colon.
On to `Fc1ccc(Nc2ncnc3ccc(-c4cn[nH]c4)cc23)cc1Cl`, for which the growth is -20.2% (active) in the assay on T-47D breast; 58% with BT-549 breast; 79.8% in the assay on MDA-MB-435 melanoma; 78.1% in the assay with SW-620 colon; 23.3% in the assay with MCF7 breast; 51.2% in the assay on HCT-116 colon. For the same molecule, the growth is 85% in the assay with HCC-2998 colon and 67.1% with KM12 colon.
Take `C=C1C(=O)O[C@H]2[C@H]1CC/C(CNC(=O)/C1=C/CC[C@@]3(C)O[C@H]3[C@H]3OC(=O)C(=C)[C@@H]3CC1)=C\CC[C@@]1(C)O[C@@H]21`: the growth with T-47D breast is 69.8%; with BT-549 breast, 101%; with MDA-MB-435 melanoma, 96.4%; in the assay on SW-620 colon it was 77.4%; in the assay with MCF7 breast, 75%; in the assay with HCT-116 colon it was 82.5%. Besides, the growth with HCC-2998 colon is 105%; in the assay with KM12 colon, 102%.
For `Cc1ccc(N(CC2=NCCN2)c2cccc(O)c2)cc1`, the growth in the assay on T-47D breast was 98.5%; with BT-549 breast it was 89.7%; with MDA-MB-435 melanoma, 100%; with SW-620 colon, 102%; with MCF7 breast, 93.9%; in the assay with HCT-116 colon, 101%. Further, the growth is 103% with HCC-2998 colon and 104% with KM12 colon.
As to `COC(=O)CCCNS(=O)(=O)c1cc(C(=O)Nc2ccc(NC(=O)c3cc(S(=O)(=O)NCCCC(=O)OC)c(O)c(O)c3O)cc2)c(O)c(O)c1O`, the growth with T-47D breast is 97.2%; with BT-549 breast, 99.4%; in the assay on MDA-MB-435 melanoma it was 1.35% (active); with SW-620 colon it was 95.8%; in the assay on MCF7 breast, 73.7%; in the assay on HCT-116 colon, 76.9%. In addition, the growth with HCC-2998 colon is 93.4%; with KM12 colon, 96%.
With `COc1ccc2c(c1)OC(N)=C(C#N)C2c1ccc(F)cc1` (stereo not given), the growth in the assay with T-47D breast is 40.7%; in the assay with BT-549 breast it was 20.1%; in the assay on MDA-MB-435 melanoma, -4.14% (active); in the assay with SW-620 colon, 18.6%; in the assay with MCF7 breast it was 18.1%; in the assay with HCT-116 colon, 24.9%. The growth is 54.5% in the assay on HCC-2998 colon and 26.4% in the assay on KM12 colon.
For `FC(F)(F)c1cccc([Si](F)(c2cccc(C(F)(F)F)c2)c2cccc(C(F)(F)F)c2)c1`, the growth with T-47D breast was 40.4%; in the assay on BT-549 breast it was 64.5%; in the assay on MDA-MB-435 melanoma, 95%; with SW-620 colon, 82%; in the assay with MCF7 breast, 67.1%; in the assay with HCT-116 colon it was 15.6%. Moreover, the growth is 99% with HCC-2998 colon and 74.8% in the assay on KM12 colon.
Consider `COc1ccccc1S(=O)(=O)Nc1ccc2c3c(cc(-c4ccoc4)nc13)C(=O)N2C`, for which the growth in the assay with T-47D breast is 70.1%; in the assay with BT-549 breast, 78.7%; in the assay on MDA-MB-435 melanoma it was 32.8%; in the assay with SW-620 colon, 71.3%; with MCF7 breast, 35.5%; with HCT-116 colon it was 63%. The growth in the assay on HCC-2998 colon is 74.7%; in the assay with KM12 colon it was 58.1%.
Regarding `COC1OCC(OS(=O)(=O)c2ccc(C)cc2)C(OC(=O)c2ccccc2)C1OC(=O)c1ccccc1` (stereo not given), the growth in the assay with T-47D breast was 44.4%; in the assay with BT-549 breast it was 39.1%; with MDA-MB-435 melanoma, -5.87% (active); in the assay with SW-620 colon it was 19.5%; in the assay on MCF7 breast, 22.6%; in the assay with HCT-116 colon, 32.4%. The figures for the growth in the assay with HCC-2998 colon and with KM12 colon were 56.9% and 30.7%, respectively.
